# Test results published in PubChem BioAssay AID504467 (National Center for Advancing Translational Sciences (NCATS), 2011).
# In all, about 330,000 compounds went through this assay and about 7,700 (2.3%) were called active. Where a call stands in place of a potency, no number is given. Another 26% or so got no clear call; they are omitted. The call rests on the fitted dose curve; in most records, active means well fitted inhibition curve with a large enough effect; inconclusive means small, poorly fitted or top-dose-only effect, or effect the other way; inactive means flat fitted curve, though single readings scatter. Only a selection was taken, and actives are over-represented in it overall.
# Assay: qHTS screen for small molecules that inhibit ELG1-dependent DNA repair in human embryonic kidney (HEK293T) cells expressing luciferase-tagged ELG1; further: nearly all actives have a fitted effect of over 55% in size
# Settings: HEK293T ELG1-luciferase reporter, luminescence, 16 h, DNA damage induced by 5-fluorouridine; series mostly up to 46.1 µM
# Method in brief: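 Step one: seed 2,000 cells per well. Step two: pin-transfer compound or DMSO alongside 5-fluorouridine. Step three: incubate 16 hr, 37 °C, 5% CO2. Step four: add ONE-Glo, wait 30 min, read luminescence.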
# Potency means the concentration at half of the fitted maximal effect.
row,Structure (SMILES),Potency
1,COc1ccc(CCNC(=O)C(=O)Nc2ccc3nc4n(c(=O)c3c2)CCCCC4)cc1OC,20.6 µM (active)
2,CC(C)(C)n1ncc2c(=O)n(Cc3c(Cl)cccc3Br)cnc21,inactive
3,CCN1C(=O)[C@@H]2[C@@H](c3ccc(-c4ccccc4)cc3)N3CCCC[C@@]3(C(=O)OC)[C@@H]2C1=O,inactive
4,COc1ccc(N(C(=O)c2snc(C(N)=O)c2N)C(C(=O)NC2CCCC2)c2ccc(C)o2)c(OC)c1 (configuration not stated),inactive
5,COc1ccccc1C(=O)OCC(=O)Nc1cccc(S(=O)(=O)NC2=NCCCCC2)c1,inactive
6,Cc1ccc(C(=O)NNC(=O)CSc2nnc3ccccn23)cc1,inactive
7,Cc1ccc(NC(=S)N(CCN2CCCCC2)Cc2ccco2)cc1C,inactive
8,CCC(C)(C)n1nnnc1C(c1cccs1)N1CCN(Cc2ccccc2)CC1 (configuration not stated),inactive
9,COc1ccc(/C=C(/NC(=O)c2ccccc2)C(=O)Nc2cccc(C(=O)O)c2)cc1,inactive
10,CC(C)C(=O)Nc1cccc(NC(=S)NC(=O)C(c2ccccc2)c2ccccc2)c1,16.4 µM (active)
11,Cc1ccc(-c2nc(-c3cccnc3)sc2CC(=O)Nc2ccc(C)c(Cl)c2)cc1,16.4 µM (active)
12,CC(=O)c1cccc(NC(=O)C2CCN(C(=O)c3ccccc3Cl)CC2)c1,inactive
13,COc1ccccc1N1CCN(C(=O)c2ccc(NC3=NC4CS(=O)(=O)CC4S3)cc2)CC1 (configuration not stated),inactive
14,CN(C(=O)CN1C(=O)/C(=C/c2ccc(Cl)cc2)SC1=S)C1CCS(=O)(=O)C1 (configuration not stated),inactive
15,COC(=O)C1=C(C)NC2=C(C(=O)c3ccccc32)C1c1ccc(-c2ccc(C(=O)O)cc2)o1 (configuration not stated),20.6 µM (active)
16,O=C(COC(=O)c1c2c(nc3ccccc13)/C(=C\c1cccs1)CCC2)Nc1ccccc1Cl,16.4 µM (active)
17,COc1cccc(OC)c1C(=O)Nc1ccc(Cc2ccncc2)cc1,inactive
18,COc1ccc(C(=O)OCC(=O)c2cc(C)n(CC3CCCO3)c2C)cc1[N+](=O)[O-] (configuration not stated),inactive
19,CCCC(=O)N1CCN(c2nnc(-c3ccc(C)cc3)c3ccccc23)CC1,inactive
20,CCOC(=O)C1CCN(c2ncnc3c2oc2ccc(Br)cc23)CC1,inactive
21,CC(CNC(=O)Cn1cnc2c(OCc3ccccc3)ncnc21)c1ccccc1 (configuration not stated),inactive
22,COc1ccccc1CNC(=O)C1CCCN(S(=O)(=O)c2cccc3cccnc23)C1 (configuration not stated),inactive
23,COc1cccc(CN(C)CC(O)COC(c2ccccc2)c2ccccc2C)c1 (configuration not stated),inactive
24,CCN1CCN(c2ccc(S(=O)(=O)N3CCCCC3)cc2NC(=O)c2cccc(NC(C)=O)c2)CC1,inactive
25,Nn1c(SCC(=O)NC2CCCc3ccccc32)nnc1C1CC1 (configuration not stated),inactive
26,CCCN(CCC)CCNC(=O)c1cc2c(C)nc3ccccc3c2o1,inactive
27,O=C(Nc1ccc(S(=O)(=O)NCC2CCCO2)cc1)c1ccc(F)cc1 (configuration not stated),inactive
